Measurements published in the supplement of paper PMC4683952.
Where a name gives a salt, the structure may show the parent alone. About 50 (4%) of roughly 1,200 compounds showed activity. This excerpt belongs to a sample that is enriched for actives. A number with no mark means an inactive call. No stated cut-off is given here; in the data, all actives reach 1.3 or more but so do some inactives.

tested on: Lgr5 (MarsCy1-Lgr5-EGFP, U2OS); experiment: cell-surface Lgr5 expression (SCi1 fluorescence, background-subtracted) relative to WT DMSO (fold of DMSO control); higher = more Lgr5 at the plasma membrane, active = hit call of the paper; conditions: U2OS MarsCy1-Lgr5-EGFP stable; treatment time: overnight; 16 µM; library: Johns Hopkins Clinical Compound Library

SMILES	cell-surface Lgr5 expression
O=P([O-])([O-])[O-].O=P([O-])([O-])[O-].[Ca+2].[Ca+2].[Ca+2] [Calcium phosphate tribasic]	0.836
CC1=CC(=C(c2ccc(N)cc2)c2ccc(N)cc2)C=CC1=N [Basic fuchsin hydrochloride]	1.12
CC1(C)S[C@@H]2[C@H](NC(=O)COc3ccccc3)C(=O)N2[C@H]1C(=O)O [Penicillin V (phenoxymethyl penicillinic acid)]	1.08
CC1(C)S[C@@H]2[C@H](NC(=O)COc3ccccc3)C(=O)N2[C@H]1C(=O)O	0.694
NC[C@H]1O[C@H](O[C@H]2[C@H](O)[C@@H](O[C@H]3O[C@H](CO)[C@@H](O)[C@H](N)[C@H]3O)[C@H](N)C[C@@H]2N)[C@H](N)[C@@H](O)[C@@H]1O [Kanamycin B sulfate salt]	0.875
CCNC(=O)CCC/C=C\C[C@@H]1[C@@H](/C=C/[C@@H](O)CCc2ccccc2)[C@H](O)C[C@@H]1O [Bimatoprost]	1.06
C=C1c2c(Cl)ccc(O)c2C(O)=C2C(=O)[C@]3(O)C(O)=C(C(N)=O)C(=O)[C@@H](N(C)C)[C@@H]3[C@@H](O)[C@H]12.O=C(O)c1cc(S(=O)(=O)O)ccc1O [Meclocycline sulfosalicylate salt]	0.705
Cc1scc2c1N(C(=O)CN1CCN(C)CC1)c1ccccc1NC2=O [Telenzepine]	1.3 (active)
O=C([O-])CC(O)(CC(=O)[O-])C(=O)[O-].[Li+].[Li+].[Li+] [Tri-lithium citrate]	1.06
Cc1cc(O)c(C(=O)N[C@@H](C(=O)N[C@@H]2C(=O)N3C(C(=O)O)=C(CSc4nnnn4C)CS[C@H]23)c2ccc(O)cc2)cn1 [Cefpiramide]	0.869
CCSc1ccc2c(c1)N(CCCN1CCN(C)CC1)c1ccccc1S2 [Thiethylperazine malate]	1.12
Cc1cc2c(OCC(CNC(C)(C)C)OC(=O)c3ccccc3)cccc2[nH]1 (stereo unspecified) [Bopindolol Maleate]	1.3
C[n+]1c2cc(N)ccc2cc2ccc(N)cc21.Nc1ccc2cc3ccc(N)cc3nc2c1 [Acriflavine hydrochloride]	1.44
CO[C@@H]1[C@@H](O[C@@H]2O[C@H](C)[C@@H](O[C@H]3C[C@@](C)(O)[C@@H](OC(=O)CC(C)C)[C@H](C)O3)[C@H](N(C)C)[C@H]2O)[C@@H](CC=O)C[C@@H](C)[C@@H](O)/C=C/C=C/C[C@@H](C)OC(=O)C[C@H]1OC(C)=O [Josamycin]	1.1
Nc1ncn([C@H]2C[C@H](O)[C@@H](CO)O2)c(=O)n1 [Decitabine (5-aza-2-deoxycytidine)]	1.47 (active)
O=c1[nH]c(=O)n([C@H]2C[C@H](O)[C@@H](CO)O2)cc1F [Floxuridine (5-fluorodeoxyuridine)]	0.664
Nc1nc(Cl)nc2c1ncn2[C@H]1C[C@H](O)[C@@H](CO)O1 [Cladribine (2-chloro,2-deoxyadenosine)]	0.832
CCC(C(=O)OCCN(CC)CC)c1ccccc1 (stereo unspecified) [Butetamate (Butethamate)]	1.2
CCN(CC)CC#CCOC(=O)C(O)(c1ccccc1)C1CCCCC1 (stereo unspecified) [Oxybutynin chloride]	0.687

SMILES	cell-surface Lgr5 expression
CCN(CC)CCOCCOC(=O)C(CC)(CC)c1ccccc1 [Oxeladin citrate salt]	1.48 (active)
Cc1cc(/C=C/c2ccc3cc(N(C)C)ccc3[n+]2C)c(C)n1-c1ccccc1 [Pyrvinium pamoate]	1.09
C[Se]CCC(N)C(=O)O [Seleno-D, L-methionine]	1.08
CC(=O)[C@H]1CC[C@H]2[C@@H]3CCC4=CC(=O)CC[C@]4(C)[C@H]3CC[C@]12C [Progesterone]	1.16
C[C@]12CCC(=O)C=C1CC[C@@H]1[C@@H]2[C@@H](O)C[C@]2(C=O)[C@@H](C(=O)CO)CC[C@@H]12 [Aldosterone]	1.55 (active)
CC1(C)O[C@@H]2C[C@H]3[C@@H]4C[C@H](F)C5=CC(=O)C=C[C@]5(C)[C@H]4[C@@H](O)C[C@]3(C)[C@]2(C(=O)CO)O1 [Flunisolide]	1.47 (active)
CCCCCC(=O)O[C@]1(C(C)=O)CC[C@H]2[C@@H]3CCC4=CC(=O)CC[C@]4(C)[C@H]3CC[C@@]21C	1.11
CC1(C)O[C@@H]2C[C@H]3[C@@H]4C[C@H](F)C5=CC(=O)CC[C@]5(C)[C@H]4[C@@H](O)C[C@]3(C)[C@]2(C(=O)CO)O1	1.55 (active)
CCCCCC(=O)O[C@]1(C(C)=O)CC[C@H]2[C@@H]3CCC4=CC(=O)CC[C@]4(C)[C@H]3CC[C@@]21C [Progesterone caproate (17alpha-hydroxyprogesterone)]	1.05
CC(=O)O[C@]1(C(C)=O)CC[C@H]2[C@@H]3CCC4=CC(=O)CC[C@]4(C)[C@H]3CC[C@@]21C [Hydroxyprogesterone acetate (17alpha-Acetoxyprogesterone)]	1.21
CC(=O)[C@@]1(O)CC[C@H]2[C@@H]3C[C@H](C)C4=CC(=O)CC[C@]4(C)[C@H]3CC[C@@]21C [6α-Methyl-17α-hydroxy-progesterone (Medroxyprogesterone)]	1.45
C[C@]12CCC(=O)C=C1CC[C@@H]1[C@@H]2[C@@H](O)C[C@@]2(C)[C@H]1CC[C@]2(O)C(=O)COC(=O)CCC(=O)O [Hydrocortisone hemisuccinate monohydrate]	1.36 (active)
CC(=O)OCC(=O)[C@H]1CC[C@H]2[C@@H]3CCC4=CC(=O)CC[C@]4(C)[C@H]3CC[C@]12C	1.01
CC(=O)[C@H]1CC[C@H]2[C@@H]3C[C@H](C)C4=CC(=O)CC[C@]4(C)[C@H]3[C@@H](O)C[C@]12C [Medrysone (6-alpha-Methyl-11-beta-Hydroxyprogesterone)]	1.27
NCCCC(N)(C(=O)O)C(F)F (racemic)	1.18
[Br-].[K+] [Potassium bromide]	0.93
CCOC(=O)[C@H](CCc1ccccc1)N[C@H]1CCc2ccccc2N(CC(=O)O)C1=O [Benazepril hydrochloride]	0.872
O=S(=O)(O)CCS [Mesna (2-Mercaptoethane Sulfonic Acid Sodium Salt)]	0.815
O=S(=O)(O)CCS [Mesna (2-Mercaptoethanesulfonic acid)]	0.844

SMILES	cell-surface Lgr5 expression
O=P([O-])(O)O.[Na+] [Sodium phosphate monobasic]	1.11
[Na+].[O]=[Bi](=[O])[O-] [Sodium bismuthate]	0.965
CC1=C(C/C=C(\C)CCC[C@H](C)CCC[C@H](C)CCCC(C)C)C(=O)c2ccccc2C1=O [Vitamin K1 (Phylloquinone, phytonadione)]	0.865
NS(=O)(=O)c1cc2c(cc1C(F)(F)F)NC(Cc1ccccc1)NS2(=O)=O (stereo unspecified) [Bendroflumethiazide]	1.02
CCCC(O)C(CC)CO (stereo unspecified) [Ethohexadiol (2-Ethyl-1,3-hexanediol)]	1.04
Clc1ccc(CO/N=C(\Cn2ccnc2)c2ccc(Cl)cc2Cl)c(Cl)c1 [Oxiconazole nitrate]	0.871
O=[N+]([O-])c1ccc(/C=N/O)o1 [Nifuroxime]	0.992
O.[Al+3].[Al+3].[Cl-].[OH-].[OH-].[OH-].[OH-].[OH-] [Aluminum chlorohydrate]	0.754
Cc1onc(-c2ccccc2)c1C(=O)N[C@@H]1C(=O)N2[C@@H]1SC(C)(C)[C@@H]2C(=O)O [Oxacillin]	0.726
CCC(=O)[C@@]1(C)[C@H](C)C[C@H]2[C@@H]3CCC4=CC(=O)C=C[C@]4(C)[C@H]3[C@@H](O)C[C@@]21C [Rimexolone]	1.39 (active)
C[C@]12C=CC(=O)C=C1CC[C@@H]1[C@@H]2[C@@H](O)C[C@@]2(C)[C@H]1CC[C@]2(O)C(=O)COP(=O)(O)O [Prednisolone sodium phosphate]	1.25
C[C@H]1C[C@@H]2[C@H]([C@@H](O)C[C@@]3(C)[C@H]2CC[C@]3(O)C(=O)CO)[C@@]2(C)C=CC(=O)C=C12 [Methylprednisolone (6-alpha-Methylprednisolone)]	1.12
CC1(C)O[C@@H]2C[C@H]3[C@@H]4CCC5=CC(=O)C=C[C@]5(C)[C@H]4[C@@H](O)C[C@]3(C)[C@]2(C(=O)CO)O1	1.44 (active)
C[C@]12C=CC(=O)C=C1CC[C@@H]1[C@@H]2[C@@H](O)C[C@@]2(C)[C@H]1CC[C@]2(O)C(=O)COP(=O)(O)O [Prednisolone 21-phosphate, disodium salt]	1.41 (active)
N[C@H]1C(O)O[C@H](CO)[C@@H](O)[C@@H]1O (stereo partly specified) [Glucosamine]	1.06
c1ccc(Cc2nc3ccccc3[nH]2)cc1 [Bendazol (2-Benzylbenzimidazole)]	1.05
N=C(N)N1Cc2ccccc2C(O)C1 (stereo unspecified) [4-Hydroxydebrisoquin]	1.07
Cc1cc2nc3c(=O)[nH]c(=O)nc-3n(C[C@H](O)[C@H](O)[C@H](O)COP(=O)(O)OP(=O)(O)OC[C@H]3O[C@@H](n4cnc5c(N)ncnc54)[C@H](O)[C@@H]3O)c2cc1C [Flavin adenine dinucleotide]	1.01
